TLR4 MyD88 comp = inhibitors of TLR4-MyD88 association in cells, primary screen, cell-based, HeLa CL3-4, BLA complementation, FRET ratio; Toll-like receptor 4 (Homo sapiens) + Myeloid differentiation primary response protein …; HeLa CL3-4 TLR4/MyD88 BLA complementation; inhibition, % at 8.4 µM; 200,000 tested, 0.18% active; in the data active = inhibition above about 25%;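 also: 0% = vehicle and 100% = reference inhibitor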
TLR9-MyD88 block = inhibitors of TLR9-MyD88 association in cells, primary screen, cell-based, CHO, BLA complementation, fluorescence; Toll-like receptor 9 (Homo sapiens) + Myeloid differentiation primary response protein …; CCF4 FRET ratio; inhibition, % at 4.98 µM; 340,000 tested, 0.21% active;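 active = inhibition above the mean over all tested compounds plus 3 SD, cut at about 21% in these data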;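 also: 0% = DMSO only wells and 100% = clavulanate BLA inhibitor control wells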
ABHD5 PLIN5 PPI = ABHD5-PLIN5 interaction inhibitors, primary screen, cell lysate, split luciferase complementation, luminescence; 360,000 tested, 0.78% active; inhibition, % at 4 µM; Perilipin-5 (Homo sapiens) + 1-acylglycerol-3-phosphate O-acyltransferase ABHD5 (Homo …; AID 602281, 2012; Split G. princeps luciferase complementation, 4 h;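 active = inhibition above the mean inhibition across every tested compound plus 3 SD, cut at about 22% in these data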;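 also: 0% = DMSO only wells and the 100% control is not disclosed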
NOD2 RIPK2 PPI = NOD2-RIPK2 binding disruptors in cells, primary screen, fluorescence, CHO cells, BLA complementation; Receptor-interacting serine/threonine-protein kinase 2 (Homo sapiens), O43353; CCF4 ratio; inhibition, % at 4.98 µM; 360,000 tested, 0.38% active; AID 624267, 2012; in the data active = inhibition above about 21%;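 also: 0% = vehicle only and 100% = reference blocker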
Beta2AR agonist = beta2AR agonists driving receptor internalization, primary screen, cell-based, FAP fluorogen, flow cytometry | Beta-2 adrenergic receptor (Homo sapiens), P07550 | response, % (concentration not given with the values) | Am2.2-beta2AR cells | 340,000 tested, 0.43% active;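 active = response above a set limit, near 3 SD of response in nonfluorescent compounds, cut at about 42% in these data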
NTR1 agonist = agonists of human NTR1, primary screen, imaging, U2OS cells, beta-arrestin-GFP, high content; activation, % at 20 µM; 330,000 tested, 0.17% active; NTR1-U2OS beta-arrestin-GFP spot imaging, agonist mode; Neurotensin receptor type 1 (Homo sapiens), P30989; AID 493036, 2011;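 active = activation at or above 40% of the spot to cytoplasm intensity ratio, with at least 20 cells analyzed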;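 also: 0% = DMSO without peptide and 100% = 100 nM NTR1 peptide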
ABHD5-PLIN5 conf = ABHD5-PLIN5 interaction inhibitors, confirmation, biochemical, luminescence | shares compounds with ABHD5 PLIN5 PPI | inhibition, % at 4 µM | 2,200 tested, 67% active | AID 651612, 2012; in the data active = inhibition above about 23%;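 also: 0% = DMSO vehicle wells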
HNF4 counter = HNF4 dimerization inhibitors, counter-screen for ABHD5-PLIN5 interaction inhibitor project, biochemical, split-luciferase complementation, luminescence; shares compounds with ABHD5 PLIN5 PPI; inhibition, % at 4 µM; 2,200 tested, 77% active;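 active = mean inhibition across replicate wells exceeding the computed hit threshold, cut at about 13% in these data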;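 also: light from luciferase halves that rejoin when HNF4 fusion proteins dimerize; 0% = DMSO only wells and the 100% control is not given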
An asterisk follows results filed as active; ! = not active in a repeat. Rows were chosen to be rich in hits. Some 1.5% of all compounds tested hit in one or more screens of this group.

What do the screens show for `COc1cc(N=c2ssnc2Cl)c(OC)cc1Cl`?
TLR4 MyD88 comp: 10; TLR9-MyD88 block: 1; ABHD5 PLIN5 PPI: 41*!; NOD2 RIPK2 PPI: 4; Beta2AR agonist: -6; NTR1 agonist: 3; ABHD5-PLIN5 conf: 74*; HNF4 counter: 106*

What do the screens show for `Cc1cc(Br)cn2c(Cc3cccc(Cl)c3)c(-c3ccco3)nc12`?
ABHD5 PLIN5 PPI: 28*; NOD2 RIPK2 PPI: 11; ABHD5-PLIN5 conf: 28*; HNF4 counter: 40*

How did O=C(COC(=O)c1cc(S(=O)(=O)N2CCc3ccccc3C2)ccc1Cl)NCc1ccco1 do in these assays?
TLR4 MyD88 comp: 2; TLR9-MyD88 block: 5; ABHD5 PLIN5 PPI: 28*; NOD2 RIPK2 PPI: -1; Beta2AR agonist: 16; NTR1 agonist: -7; ABHD5-PLIN5 conf: 45*; HNF4 counter: 59*

Results for O=c1c(C(c2ccccc2)c2c(O)nc3n(c2=O)CCS3)c(O)nc2n1CCS2 ?
TLR4 MyD88 comp: 2; TLR9-MyD88 block: 1; ABHD5 PLIN5 PPI: 25*; NOD2 RIPK2 PPI: -4; Beta2AR agonist: -2; NTR1 agonist: 0; ABHD5-PLIN5 conf: 56*; HNF4 counter: 59*

What do the screens show for `O=C(O)/C=C/C(=O)c1c(-c2ccccc2)[nH]c2ccccc12`?
TLR9-MyD88 block: -16; ABHD5 PLIN5 PPI: 62*; NOD2 RIPK2 PPI: -2; Beta2AR agonist: 3; NTR1 agonist: -1; ABHD5-PLIN5 conf: 96*; HNF4 counter: 94*

Results for Cc1nc2ccccc2n1CC(O)Cn1c2ccccc2c2ccccc21 (centres undefined) ?
TLR4 MyD88 comp: 19; TLR9-MyD88 block: -4; ABHD5 PLIN5 PPI: 29*; NOD2 RIPK2 PPI: 1; Beta2AR agonist: 25; NTR1 agonist: 3; ABHD5-PLIN5 conf: 9; HNF4 counter: 25*

What do the screens show for `CC(C)(C)NC(=O)C1c2ccccc2OCC(=O)N1CCCN1CCOCC1` (centres undefined)?
ABHD5 PLIN5 PPI: 6; NOD2 RIPK2 PPI: -8

How did COc1ccc(CCNC2=CC(=O)CCC2)cc1OC do in these assays?
ABHD5 PLIN5 PPI: -2; NOD2 RIPK2 PPI: -1

Results for CC1(C(=O)Nc2cnc3ccccc3c2)CCN1Cc1ccc(-c2ccccc2)o1 (centres undefined) ?
ABHD5 PLIN5 PPI: 65*; NOD2 RIPK2 PPI: -9; ABHD5-PLIN5 conf: 47*; HNF4 counter: 70*

What do the screens show for `Nc1[nH]c(C(=O)c2ccccc2)c(-c2c(F)cccc2F)c1C(=O)c1ccc(Cl)c(Cl)c1`?
ABHD5 PLIN5 PPI: -16; NOD2 RIPK2 PPI: -4

What do the screens show for `N#C/C(=C\c1ccc(N2CCOCC2)o1)c1ccccc1`?
TLR4 MyD88 comp: 14; TLR9-MyD88 block: 11; ABHD5 PLIN5 PPI: 76*; NOD2 RIPK2 PPI: 13; Beta2AR agonist: 11; NTR1 agonist: 0; ABHD5-PLIN5 conf: 37*; HNF4 counter: 101*

How did O=C(O)c1ccccc1Sc1c([N+](=O)[O-])cc(C(F)(F)F)cc1[N+](=O)[O-] do in these assays?
TLR4 MyD88 comp: -1; TLR9-MyD88 block: 2; ABHD5 PLIN5 PPI: 27*; NOD2 RIPK2 PPI: -2; Beta2AR agonist: -5; NTR1 agonist: 1; ABHD5-PLIN5 conf: 47*; HNF4 counter: 30*

Bioassay records from PubChem BioAssay.
